Source: PubChem BioAssay AID1159580 (chemical genetic matrix, 2015)
The whole screen tested about 5,500 compounds, of which about 2,000 (36%) were called active. Another 18% or so got no clear call; they are omitted. The list shows a part of the results. Values without a mark were called inactive. No stated cut-off is given here; in the data, active means normalized growth mostly below about 0.91 (no sharp cut-off); inconclusive means no clear call, values can overlap the other calls; inactive means mostly above about 0.92.

Assay: chemical genetic growth profiling, strain panel (AID 1159580);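 further: tested at 20 µM; growth read once vehicle control cultures reached saturation at 30 °C; 1 = growth at the plate median or of vehicle wells; lower values mean less growth of the strain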
Settings: S. cerevisiae deletion strains, growth OD

With `O=C(O)c1c2ccccc2cc2ccccc12` the normalized growth (locus YAL013W, strain DEP1, active compounds read low) was 1.02, the normalized growth (locus YAL021C, strain ccr4, active compounds read low) was 0.973 and the normalized growth (locus YAL026C, strain drs2, active compounds read low) was 1.02. It also gave a normalized growth (locus YAL030W, strain snc1, active compounds read low) of 0.99, a normalized growth (locus YBL061C, strain skt5, active compounds read low) of 1 and a normalized growth (locus YBR009C, strain hhf1, active compounds read low) of 0.989. It also gave a normalized growth (locus YBR021W, strain FUR4, active compounds read low) of 0.967, a normalized growth (locus YBR023C, strain chs3, active compounds read low) of 1.01 and a normalized growth (locus YBR171W, strain sec66, active compounds read low) of 0.994. For the same compound, the normalized growth (locus YBR229C, strain ROT2, active compounds read low) was 1.02, the normalized growth (locus YBR231C, strain swc5, active compounds read low) was 1.01 and the normalized growth (locus YBR279W, strain paf1, active compounds read low) was 0.959. It also gave a normalized growth (locus YCL011C, strain gbp2, active compounds read low) of 0.998, a normalized growth (locus YCL016C, strain dcc1, active compounds read low) of 1.01 and a normalized growth (locus YCL029C, strain bik1, active compounds read low) of 0.992. For the same compound, the normalized growth (locus YCL061C, strain MRC1, active compounds read low) was 1, the normalized growth (locus YCL069W, strain vba3, active compounds read low) was 1.01 and the normalized growth (locus YCR088W, strain abp1, active compounds read low) was 0.996. For the same compound, the normalized growth (locus YDL005C, strain med2, active compounds read low) was 0.99, the normalized growth (locus YDL035C, strain GPR1, active compounds read low) was 1 and the normalized growth (locus YDL040C, strain nat1, active compounds read low) was 0.991. For the same compound, the normalized growth (locus YDL074C, strain BRE1, active compounds read low) was 1.03, the normalized growth (locus YDL101C, strain DUN1, active compounds read low) was 1.02 and the normalized growth (locus YDL134C, strain PPH21, active compounds read low) was 1.01. The normalized growth (locus YDL185W, strain tfp1, active compounds read low) was 0.953, the normalized growth (locus YDL192W, strain arf1, active compounds read low) was 0.98 and the normalized growth (locus YDR001C, strain nth1, active compounds read low) was 0.991. For the same compound, the normalized growth (locus YDR069C, strain doa4, active compounds read low) was 0.991, the normalized growth (locus YDR101C, strain arx1, active compounds read low) was 0.983 and the normalized growth (locus YDR137W, strain rgp1, active compounds read low) was 0.965. It also gave a normalized growth (locus YDR150W, strain NUM1, active compounds read low) of 1.02, a normalized growth (locus YDR159W, strain sac3, active compounds read low) of 1.03 and a normalized growth (locus YDR162C, strain NBP2, active compounds read low) of 1.03. The normalized growth (locus YDR195W, strain ref2) was 1.26 [resistant] (active), the normalized growth (locus YDR297W, strain sur2, active compounds read low) was 0.99 and the normalized growth (locus YDR318W, strain mcm21, active compounds read low) was 0.976. It also gave a normalized growth (locus YDR334W, strain swr1, active compounds read low) of 1, a normalized growth (locus YDR335W, strain msn5, active compounds read low) of 1 and a normalized growth (locus YDR388W, active compounds read low) of 0.98. It also gave a normalized growth (locus YDR392W, strain spt3, active compounds read low) of 0.906, a normalized growth (locus YDR502C, strain sam2, active compounds read low) of 0.986 and a normalized growth (locus YEL003W, strain gim4, active compounds read low) of 0.994. The normalized growth (locus YEL037C, strain rad23, active compounds read low) was 1.01, the normalized growth (locus YEL061C, strain CIN8 (second series), active compounds read low) was 0.993 and the normalized growth (locus YEL061C, strain CIN8, active compounds read low) was 1.01. The normalized growth (locus YER015W, strain faa2, active compounds read low) was 1.01, the normalized growth (locus YER016W, strain bim1, active compounds read low) was 1.01 and the normalized growth (locus YER110C, active compounds read low) was 0.964. For the same compound, the normalized growth (locus YER111C, strain swi4, active compounds read low) was 0.997, the normalized growth (locus YER155C, strain BEM2 (second series), active compounds read low) was 1.01 and the normalized growth (locus YER155C, strain BEM2, active compounds read low) was 1.01. For the same compound, the normalized growth (locus YER167W, strain BCK2, active compounds read low) was 1.02, the normalized growth (locus YFR010W, strain ubp6, active compounds read low) was 1.01 and the normalized growth (locus YGL078C, strain dbp3, active compounds read low) was 0.969. The normalized growth (locus YGL086W, strain mad1, active compounds read low) was 0.984, the normalized growth (locus YGL167C, strain pmr1, active compounds read low) was 1 and the normalized growth (locus YGL173C, strain kem1, active compounds read low) was 0.996. The normalized growth (locus YGL227W, strain vid30, active compounds read low) was 1, the normalized growth (locus YGL240W, strain doc1, active compounds read low) was 0.964 and the normalized growth (locus YGL248W, strain PDE1, active compounds read low) was 1.02. The normalized growth (locus YGL253W, strain hxk2, active compounds read low) was 1.01, the normalized growth (locus YGR078C, strain PAC10, active compounds read low) was 1.01 and the normalized growth (locus YGR135W, strain pre9, active compounds read low) was 0.971. For the same compound, the normalized growth (locus YGR229C, strain SMI1, active compounds read low) was 1.02, the normalized growth (locus YGR252W, strain gcn5, active compounds read low) was 0.955 and the normalized growth (locus YHR013C, strain ard1, active compounds read low) was 0.926. For the same compound, the normalized growth (locus YHR027C, strain rpn1, active compounds read low) was 1.01, the normalized growth (locus YHR030C, strain SLT2, active compounds read low) was 1.01 and the normalized growth (locus YHR079C, strain IRE1 (second series), active compounds read low) was 0.989. It also gave a normalized growth (locus YHR094C, strain hxt1, active compounds read low) of 0.987, a normalized growth (locus YHR129C, strain ARP1, active compounds read low) of 1.02 and a normalized growth (locus YHR142W, strain chs7, active compounds read low) of 0.987. For the same compound, the normalized growth (locus YHR200W, strain rpn10, active compounds read low) was 0.977, the normalized growth (locus YIL066C, strain RNR3, active compounds read low) was 0.981 and the normalized growth (locus YIL073C, strain SPO22, active compounds read low) was 0.924. It also gave a normalized growth (locus YIL125W, strain kgd1, active compounds read low) of 0.959, a normalized growth (locus YIR030C, strain dcg1, active compounds read low) of 0.987 and a normalized growth (locus YJL092W, strain hpr5, active compounds read low) of 1.01. The normalized growth (locus YJL095W, strain BCK1 (second series), active compounds read low) was 0.988, the normalized growth (locus YJL095W, strain BCK1, active compounds read low) was 1 and the normalized growth (locus YJL115W, strain asf1, active compounds read low) was 0.997. It also gave a normalized growth (locus YJL129C, strain trk1, active compounds read low) of 1, a normalized growth (locus YJL134W, strain LCB3, active compounds read low) of 1.01 and a normalized growth (locus YJL154C, strain vps35, active compounds read low) of 0.988. It also gave a normalized growth (locus YJL164C, strain tpk1, active compounds read low) of 0.969, a normalized growth (locus YJL166W, strain qcr8, active compounds read low) of 0.973 and a normalized growth (locus YJL168C, strain set2, active compounds read low) of 0.971. It also gave a normalized growth (locus YJL187C, strain SWE1 (second series), active compounds read low) of 1.01 and a normalized growth (locus YJL187C, strain SWE1, active compounds read low) of 0.985.
